Measured values: PubChem BioAssay AID743060 (The Scripps Research Institute Molecular Screening Center, 2013)

Experiment: inhibitors of T. brucei MetRS aminoacylation, late-stage follow-up, biochemical, radioactivity, round 1 (AID 743060)
Details: purified enzyme, radiolabel aminoacylation, scintillation, 2 h; at 1 µM; stronger effect = higher value

SMILES	inhibition [%]
Cc1cccc2[nH]c(C3CCCN(C(=O)c4cccc5cccnc45)C3)nc12 (centres undefined)	-3.03
COc1ccc(OCC(O)CNC(=O)Nc2ccc(Cl)cc2)cc1 (centres undefined)	28.9
Cc1[nH]c2ccc(Br)cc2c(=O)c1CN1CCCCCC1	19.4
O=C(N/C(=C\c1cccnc1)c1nc2ccccc2[nH]1)c1cccc(Br)c1	14.4
O=C(NCc1nc2ccccc2[nH]1)C1=C[C@H](c2ccc(Br)cc2)C[C@H](OCc2ccc(CO)cc2)O1	50.3
O=C(CN1CCSC1=NCc1ccccc1)c1ccc(Cl)c(Cl)c1	-1.95
Cc1cccc2[nH]c(CCN(C)C(=O)c3cccc(C4CCNC4)c3)nc12 (centres undefined)	-7.8
CCO[C@H]1OC(C(=O)NCc2nc3ccccc3[nH]2)=C[C@@H](c2ccc(Br)cc2)[C@@H]1CCCO	0.88
CCO[C@@H]1OC(C(=O)NCc2nc3ccccc3[nH]2)=C[C@H](c2ccc(Br)cc2)[C@H]1CCCO	6.72
O=C(Cn1cc(C(=O)C(=O)N2CCCC2)c2ccccc21)Nc1ccccc1	-5.78
O=C(CSC1CC(=O)N(c2cccc(Cl)c2)C1=O)Nc1ccc(Br)cc1 (centres undefined)	23.7
CN1CC(=O)N2C(c3cccc([N+](=O)[O-])c3)c3[nH]c4ccccc4c3C[C@H]2C1=O (some centres undefined)	57.7
O=C1CC(SCc2nc3ccccc3[nH]2)C(=O)N1c1cccc(Cl)c1 (centres undefined)	19.7
CC(C)(C)[C@H]1C=C(C(=O)NCc2nc3ccccc3[nH]2)O[C@@H](OCc2ccc(CO)cc2)C1	21.6
COc1ccc2[nH]c3nc(SCC(=O)Nc4ccc5c(c4)OCO5)nnc3c2c1	63.4
CC1Cc2ccccc2N1C(=O)Cn1cc(C(=O)C(=O)N2CCOCC2)c2ccccc21 (centres undefined)	-6.83
Cc1ccc(C(=O)NCCc2nc3ccccc3[nH]2)cc1[N+](=O)[O-]	35.7

SMILES	inhibition [%]
Clc1ccc(-c2nnc(SCc3nc4ccccc4[nH]3)o2)c(Cl)c1	75.3
O=C(NCc1nc2ccccc2[nH]1)C1=C[C@@H](C2CC2)C[C@@H](OCc2ccc(CO)cc2)O1	52.8
O=C(NCc1nc2ccccc2[nH]1)C1=C[C@H](c2ccc(Br)cc2)C[C@H](OCCCCO)O1	51.6
O=C(C(=O)N1CCOCC1)c1cn(CC(=O)N2CCCc3ccccc32)c2ccccc12	-6
O=C1CC(N(CCc2ccccc2)C(=S)Nc2ccccc2)C(=O)N1c1ccc(Br)cc1 (centres undefined)	84.2
O=C(NCc1nc2ccccc2[nH]1)C1=C[C@H](c2ccc3c(c2)OCO3)C[C@H](OCCCCO)O1	5.68
Cc1cccc(C(=O)NCCc2nc3ccccc3n2CCOc2ccccc2)c1	1.66
CC(=O)N(CCc1ccccc1)C1CC(=O)N(c2ccc(Br)cc2)C1=O (centres undefined)	-12.2
Cc1cc2cc(C(=O)N3CCCC(c4nc5ccccc5[nH]4)C3)ccc2o1 (centres undefined)	20.3
O=C(NCc1nc2ccccc2[nH]1)C1=C[C@H](c2csc3ccccc23)C[C@H](OCCCCO)O1	71.1
CCN(CC)C(=O)C(=O)c1cn(CC(=O)Nc2ccccc2OC)c2ccccc12	-7.03
COCCc1nc2ccc(C(=O)NCCc3nc4ccc(OC)cc4[nH]3)cc2o1	-1.44
CCN(C(=O)Cn1cc(C(=O)C(=O)N2CCOCC2)c2ccccc21)c1ccccc1	-19.2
Cn1c(CCNC(=O)c2ccc(Cl)cc2)nc2ccccc21	10.9
CN(Cc1cc(Cl)cc(Cl)c1)[C@H]1C[C@H]2c3[nH]c4ccccc4c3CCN2C(=O)[C@H]1CO	95.1
Cc1ccc(NC(=O)CN(C)C(=O)CCSc2ccc(F)cc2)cc1	-1.05
O=C(NCCc1nc2ccccc2[nH]1)c1c(F)cccc1F	2.62
